Screens as filed in PubChem BioAssay.
Most compounds without a hit are left out; they make up all but 11% or so of the library.
HEK293 tox: Cytotoxic Profiling in HEK 293 Cell Line of Diverse Libraries Using Quantitative High-Throughput Screening; hit rate 6.6% among 94,000; HEK 293 viability, ATP luminescence (CellTiter-Glo), 48-72 h; Potency, µM (highest dose often 115 µM), inactives show at the top dose activity change, negative = cytotoxicity, most hits filed as inhibitors; also: nearly all actives have a fitted effect of over 60% in size
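Cytotoxicity was scored by loss of ATP-coupled luminescence (CellTiter-Glo) in HEK 293 cells. Compound treatment ran 48 or 72 hr at 37 degree Celsius, 5% CO2, 95% humidity.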
Luciferase inh: Firefly luciferase inhibition profiling of diverse chemical library using quantitative high-throughput screening; Luciferin 4-monooxygenase (Photinus pyralis), P08659; purified P. pyralis luciferase, luminescence, biochemical; Potency, µM (top dose mostly 115 µM), most hits filed as inhibitors; hit rate 2.5% among 76,000; also: nearly all actives have a fitted effect of over 65% in size
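Purified P. pyralis luciferase (10nM final) in 50mM Tris acetate pH 7.5, 10mM Mg acetate, 0.01% Tween-20, 0.05% BSA with 10uM D-luciferin and 10uM ATP. Compounds titrated qHTS. Luminescence imaged on CCD.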
NPR1 antag: Natriuretic polypeptide receptor (hNpr1) antagonism - Primary qHTS. Atrial natriuretic peptide receptor 1 (Homo sapiens), P16066. HEK293 hNpr1 GloSensor cGMP, ANP-stimulated luminescence. Potency, µM (highest dose often 46.3 µM), for the others: top-dose activity change, negative = inhibition, hits mostly inhibitors. hit rate 1.6% among 76,000. AID 1347048, 2019; calls by dose curve; also: nearly all actives have a fitted effect of over 60% in size
Target sequence (P16066 whole entry, looked up): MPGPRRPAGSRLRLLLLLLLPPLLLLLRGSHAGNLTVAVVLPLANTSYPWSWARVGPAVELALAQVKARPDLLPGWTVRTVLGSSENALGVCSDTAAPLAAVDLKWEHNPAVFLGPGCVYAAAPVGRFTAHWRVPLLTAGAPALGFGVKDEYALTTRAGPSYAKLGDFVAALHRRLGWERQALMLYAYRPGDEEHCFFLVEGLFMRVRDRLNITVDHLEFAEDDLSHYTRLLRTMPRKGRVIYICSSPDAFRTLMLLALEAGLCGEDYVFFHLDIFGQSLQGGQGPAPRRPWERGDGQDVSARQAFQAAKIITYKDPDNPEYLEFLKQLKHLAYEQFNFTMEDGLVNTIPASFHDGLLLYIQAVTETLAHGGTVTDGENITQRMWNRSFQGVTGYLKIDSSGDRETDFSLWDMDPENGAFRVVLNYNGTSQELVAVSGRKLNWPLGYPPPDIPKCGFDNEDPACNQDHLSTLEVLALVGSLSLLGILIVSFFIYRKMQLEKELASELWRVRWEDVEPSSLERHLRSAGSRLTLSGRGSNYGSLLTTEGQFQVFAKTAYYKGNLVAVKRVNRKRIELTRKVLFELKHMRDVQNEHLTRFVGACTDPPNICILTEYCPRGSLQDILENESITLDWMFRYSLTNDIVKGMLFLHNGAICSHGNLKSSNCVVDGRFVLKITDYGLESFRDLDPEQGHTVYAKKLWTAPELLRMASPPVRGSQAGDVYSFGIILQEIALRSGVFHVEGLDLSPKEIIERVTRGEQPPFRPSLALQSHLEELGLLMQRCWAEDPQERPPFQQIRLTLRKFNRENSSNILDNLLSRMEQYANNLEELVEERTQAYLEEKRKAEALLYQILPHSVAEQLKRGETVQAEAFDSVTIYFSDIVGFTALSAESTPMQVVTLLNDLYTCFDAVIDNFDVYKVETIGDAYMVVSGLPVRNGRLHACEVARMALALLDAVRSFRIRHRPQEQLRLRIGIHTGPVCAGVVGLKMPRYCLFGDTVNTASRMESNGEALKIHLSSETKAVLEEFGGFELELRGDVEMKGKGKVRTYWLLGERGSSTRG
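Compound pre-incubated 30 min at room temperature on GloSensor-loaded HEK293 cells stably carrying hNpr1 and the pGS-40F cGMP biosensor. Stimulation uses hNppA at 0.1 nM final; luminescence is taken at baseline and 20 min post-agonist.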
NIH3T3 tox: Cytotoxic Profiling in NIH 3T3 Cell Line of Diverse Libraries Using Quantitative High-Throughput Screening | NIH 3T3 viability, CellTiter-Glo ATP luminescence, 48-72 h | Potency, µM (highest dose often 96.7 µM), without a hit: at the highest dose activity change, negative = cytotoxicity, most hits filed as inhibitors | hit rate 4.3% among 94,000 | AID 1345082, 2018; also: nearly all actives have a fitted effect of over 55% in size
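ATP-dependent luminescence (CellTiter-Glo) served as the viability signal for NIH 3T3 cells treated with compound for 48 or 72 hr at 37 °C.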
* hit, by the source's call; i = inactive; ? = inconclusive; . = no result shown; [ ] = dose if it differs, or a comment. Unless noted, calls follow the shape of the dose curve; as a rule, active = well fitted curve in the direction sought with a large enough effect; inconclusive = small, poorly fitted or top-dose-only effect, or another doubt; inactive = no such curve, though single readings can be large; an effect the other way counts as inactive or inconclusive. % is scaled to controls: 0 for no effect and ±100 for the full control effect; potency is read from the fitted curve at half-maximal effect.

SMILES	HEK293 tox	Luciferase inh	NPR1 antag	NIH3T3 tox
C#CCN(C)C[C@H]1CN2CC[C@H]1C[C@@H]2CNC(=O)Nc1ccc(C(C)=O)cc1	-9%[172 µM]	i	-2%[70.6 µM]	-17%[174 µM]
COc1cc2c(cc1Oc1ccccc1)NC(=O)C21CCN(Cc2cccnc2)CC1	89µM*	i	-22%[70.6 µM]	?
COc1ccc(CNC[C@H]2C[C@@H]3CCN2C[C@@H]3c2cc(-c3ccc4ccccc4c3)nn2C)cc1	?	i	0%	25µM*
O=C(CCc1nc2ccccc2[nH]1)N1[C@H]2CC[C@@H]1c1cnc(-c3ccc(F)cc3)nc1C2	-28%	i	-2%	-13%
CSCC(=O)Nc1ccc2n(c1=O)C[C@H]1C[C@@H]2CN(C(=O)COc2ccccc2)C1	-14%[172 µM]	i	-3%[70.6 µM]	79µM*
c1cncc(C2=NOC3(CCCN(CC4CCCCC4)C3)C2)c1 (configuration not stated)	-8%	.	.	4%
Cn1nccc1C(=O)N1[C@H]2CC[C@@H]1c1cnc(-c3ccc(F)cc3)nc1C2	?	i	?	?
COc1ccc(S(=O)(=O)NC[C@H]2C[C@@H]3CCN2C[C@@H]3CN2CCC(Cc3ccccc3)CC2)cc1	?	i	-16%	13µM*
CCCCOC(=O)N1C[C@H](C(=O)OCC)[C@H]2c3ccccc3NC(=O)[C@]21C	?	.	.	-18%[46.1 µM]
COc1cc2c(cc1OC1CCCC1)NC(=O)C21CCN(c2ncc(C(C)C)cn2)CC1	?	i	-2%[70.6 µM]	?
Cn1nc(C2CCCCC2)cc1[C@H]1CN2CC[C@H]1C[C@@H]2CNC(=O)Nc1ccccc1	32µM*	i	3%[70.6 µM]	28µM*
Cn1nc(C2CCCCC2)cc1[C@H]1CN2CC[C@H]1C[C@@H]2CNC(=O)Nc1cccc(C#N)c1	?	i	-8%	?
COCC(=O)NC[C@H]1C[C@@H]2CCN1C[C@@H]2c1cc(-c2ccc(OC)cc2)nn1C	-11%[172 µM]	i	1%[70.6 µM]	-13%[174 µM]
COC[C@H]1CCCN1C[C@H]1CN2CC[C@H]1C[C@@H]2CNC(=O)c1ccc(N(C)C)cc1	?	i	0%[70.6 µM]	71µM*
Cc1ccccc1-c1ccc2n(c1=O)C[C@H]1C[C@@H]2CN(Cc2cccs2)C1	71µM*	i	?	?
COc1cc2c(cc1OC1CCCC1)NC(=O)C21CCN(Cc2nccn2C)CC1	?	i	6%[70.6 µM]	-14%[138 µM]
COc1cc2c(cc1OC1CCCC1)NC(=O)C21CCN(c2nc(C)cc(C)n2)CC1	89µM*	i	-8%[70.6 µM]	?
CCOC(=O)[C@H]1CN(C(=O)/C=C/c2ccccc2)[C@]2(C)C(=O)N(CC3CC3)c3ccccc3[C@H]12	28µM*	.	.	?
CN1CCNc2cc(NCc3ccccc3)ncc2C1	?	25µM*	-2%[70.6 µM]	89µM*
Cn1nc(-c2ccc3ccccc3c2)cc1[C@H]1CN2CC[C@H]1C[C@@H]2CNC(=O)COc1ccccc1	25µM*	i	3%	28µM*
COc1ccc(-c2cnc3[nH]cc(CC(=O)N4CCN(C)CC4)c3c2)cc1OC	-22%[172 µM]	i	5%[70.6 µM]	?
Cc1cccc([C@H]2C[C@@H](O)[C@@H](O)[C@@H]2NCC2CCCC2)c1	50µM*	i	-28%[70.6 µM]	89µM*
CC(C)N1C[C@@H]2OCC(=O)N(Cc3ccccn3)[C@@H]2C1	4%[230 µM]	i	-2%[70.6 µM]	?
COc1cc2c(cc1Oc1ccccc1)NC(=O)C21CCN(C(=O)C(C)C)CC1	?	i	7%[70.6 µM]	-18%[138 µM]
CN(Cc1ccccc1)C[C@H]1CN2CC[C@H]1C[C@@H]2CNC(=O)Nc1ccccc1	100µM*	i	5%[70.6 µM]	100µM*
SMILES	HEK293 tox	Luciferase inh	NPR1 antag	NIH3T3 tox
COc1ccc2c(c1)C1(CCN(C(=O)Nc3cccc(C)c3)C1)C(=O)N2C (configuration not stated)	-16%	i	-8%	-7%
CC[C@H]1CN2CC[C@H]1C[C@@H]2CNC(=S)Nc1ccc(C)cc1Br	?	i	-18%[70.6 µM]	45µM*
Cn1nc(C2CCCCC2)cc1[C@H]1CN2CC[C@H]1C[C@@H]2CNC(=O)c1ccc2c(c1)OCO2	?	i	-2%	?
C=C[C@H]1CN2CC[C@H]1C[C@@H]2CNCc1ccc(SC)cc1	89µM*	i	-5%[70.6 µM]	?
Cc1ccc(C(=O)NC[C@H]2C[C@@H]3CCN2C[C@@H]3c2cc(-c3cccs3)nn2C)cc1	?	i	2%[70.6 µM]	112µM*
Cn1nc(-c2ccc3ccccc3c2)cc1[C@H]1CN2CC[C@H]1C[C@@H]2CNS(=O)(=O)c1ccccc1	25µM*	?	-24%	?
Cc1noc(-c2ccc(N3CC4CC(C3)c3cccc(=O)n3C4)nc2)n1 (configuration not stated)	-13%	?	-7%	-2%
N#Cc1cccc(-c2ccc3n(c2=O)C[C@H]2C[C@@H]3CN(C(=O)CSCC(=O)O)C2)c1	2%[172 µM]	i	0%[70.6 µM]	3%[174 µM]
CC(C)(C)c1ccc(-c2cn(C[C@H]3CC4CCN3C[C@@H]4C(=O)Nc3ccccc3)nn2)cc1 (some centres not stated)	28µM*	?	1%	28µM*
Cc1nc(-c2ccc(N(C)C)cc2)cc([C@H]2CN3CC[C@H]2C[C@@H]3CNC(=O)C2CC2)n1	71µM*	i	-2%[70.6 µM]	100µM*
Cc1ccc(C(=O)NC[C@H]2C[C@@H]3CCN2C[C@@H]3c2cc(C3CCCCC3)nn2C)cc1	?	i	-11%[70.6 µM]	35µM*
CC[C@H]1CN2CC[C@H]1C[C@@H]2CNC(=O)Nc1ccc(Oc2ccccc2)cc1	25µM*	i	-8%[70.6 µM]	28µM*
O=C1CS(=O)(=O)C2(CCNCC2)N1c1ccccc1	-15%	i	0%	i
N#Cc1cccc(NC(=O)NC[C@H]2C[C@@H]3CCN2C[C@@H]3CN2CCN(c3ccccc3)CC2)c1	?	i	-16%	22µM*
C#C[C@H]1CN2CC[C@H]1C[C@@H]2COC(=O)NCCC	?	i	0%[70.6 µM]	-29%[230 µM]
COc1ccccc1N1CCN(C[C@H]2CN3CC[C@H]2C[C@@H]3CNC(=O)Nc2ccsc2)CC1	-12%	i	2%	?
O=C(c1ccco1)N1[C@H]2CC[C@@H]1c1cnc(-c3ccc(F)cc3)nc1C2	45µM*	i	?	-26%
COc1ccc(OC)c(S(=O)(=O)NC[C@H]2C[C@@H]3CCN2C[C@@H]3c2cc(-c3ccc4ccccc4c3)nn2C)c1	?	i	1%	?
O=C(c1ccccc1)N1C[C@@H]2C[C@H](C1)c1ccc(-c3ccc(Cl)cc3)c(=O)n1C2	?	i	-15%[70.6 µM]	63µM*
CN1CCN(C(=O)Cc2c[nH]c3ncc(-c4ccnn4C)cc23)CC1	-11%[172 µM]	i	3%[70.6 µM]	100µM*
